The nature of assay [1]: qHTS profiling for inhibitors of Plasmodium falciparum proliferation (AID 504749). Also: nearly all actives have a fitted effect of over 60% in size.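 As to activity, negative = inhibition: 0% = DMSO vehicle and full inhibition = artemisinin control.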 Particulars: P. falciparum in erythrocytes, SYBR Green DNA, 72 h. The essentials: (§1)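 Three-day growth assay of blood-stage parasites in erythrocytes (0.3% parasitemia, 2.5% hematocrit) at 37 C, 5% CO2, quantified by SYBR Green DNA staining after overnight detergent lysis.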
The subject of a further assay is 3D7. Described as above. Particulars: P. falciparum in erythrocytes, SYBR Green DNA, 72 h; series mostly up to 28.7 µM. The essentials:
as §1

The next assay relates to 7G8. The description is as above. Particulars: P. falciparum in erythrocytes, SYBR Green DNA, 72 h; series mostly up to 28.7 µM. The essentials:
as §1

Another assay has as its system AA1029. The description is as above. The settings on record: P. falciparum in erythrocytes, SYBR Green DNA, 72 h; series mostly up to 28.7 µM. The essentials:
as §1

In another assay the test system is AS120. The description is as above. Particulars: P. falciparum in erythrocytes, SYBR Green DNA, 72 h; series mostly up to 28.7 µM. The essentials:
as §1

Another assay has as its system ATS189. The description is as above. Particulars: P. falciparum in erythrocytes, SYBR Green DNA, 72 h; series mostly up to 28.7 µM. The essentials: as §1
For another assay, the system named is ATS95. Described as above. The settings on record: P. falciparum in erythrocytes, SYBR Green DNA, 72 h; series mostly up to 28.7 µM. The essentials: as §1
The test system of another assay is C2A. Described as above. The settings on record: P. falciparum in erythrocytes, SYBR Green DNA, 72 h; series mostly up to 28.7 µM. In a few lines:
as §1

The next assay deals with CP185. The assay is described as above. Particulars: P. falciparum in erythrocytes, SYBR Green DNA, 72 h; series mostly up to 28.7 µM. In a few lines:
as §1

For a further assay, the system named is CP191. The assay is described as above. The settings on record: P. falciparum in erythrocytes, SYBR Green DNA, 72 h; series mostly up to 28.7 µM. In a few lines: as §1
Setting [2] is: at 28.7 µM (top of the series), parasite line A.
[3] abbreviates: at 28.7 µM (top of the series), parasite line B.

Records with an inconclusive call do not appear. A number with no mark means an inactive call. Calls of active or inactive are those of the source. Calls follow the shape of the dose curve; as a rule, active = well fitted inhibition curve with a large enough effect; inconclusive = small, poorly fitted or top-dose-only effect; inactive = flat fitted curve, though single readings scatter.
Potency is read from the fitted curve at half-maximal effect.

Consider `NCCC(O)(P(=O)(O)O)P(=O)(O)O`, for which the activity, negative = inhibition in [1] (setting [2]) was 4.48%; in assay [1] (setting [3]), -11.5%. Moreover, the Potency entry in the assay on 3D7, with 7G8, in the assay with AA1029, with AS120, in the assay on ATS189 and with ATS95 was “inactive” each time. Moreover, the Potency entry in the assay with C2A, in the assay with CP185 and in the assay with CP191 was “inactive” each time.

For `c1ccc(CNCCNCc2ccccc2)cc1`, the figures for the activity, negative = inhibition in [1] (setting [2]) and in assay [1] (setting [3]) were 2.06% and 5.37%, respectively. The Potency entry with 3D7 and in the assay with CP191 was “inactive” throughout. For the same compound, the Potency with 7G8 was 10 µM (active).

Consider `CCCCCCCCCCCCCCCC[N+](C)(C)CC`, for which the Potency in [1] (parasite line A) is 3.98 µM (active); in [1] (parasite line B), 5.01 µM (active); with 3D7 it was 3.55 µM (active); in the assay on 7G8, 3.55 µM (active); in the assay on AA1029, 4.47 µM (active); in the assay with AS120, 5.01 µM (active). The Potency with ATS189 was 10 µM (active); in the assay with ATS95 it was 6.31 µM (active); in the assay with C2A, 3.55 µM (active); in the assay on CP185, 3.98 µM (active); in the assay on CP191 it was 3.98 µM (active).

Regarding `CCC(C(=O)OCCN(CC)CC)c1ccccc1` (stereo unspecified), the activity, negative = inhibition in assay [1] (setting [2]) is -4.21%; in [1] (setting [3]) it was 8.52%. Also, the Potency entry with 3D7, in the assay on 7G8, in the assay on AA1029, in the assay on AS120, in the assay with ATS189 and in the assay with ATS95 was “inactive” in each case. Besides, the Potency result in the assay with C2A, with CP185 and in the assay on CP191 was “inactive” each time.

As to `O=C1OC(c2ccc(O)cc2)(c2ccc(O)cc2)c2ccccc21`, the activity, negative = inhibition in assay [1] (setting [2]) was -7.68%; in assay [1] (setting [3]), 10.2%. For the same compound, the Potency entry in the assay on 3D7, with 7G8, in the assay with AA1029, in the assay on AS120, in the assay with ATS95 and in the assay on C2A was “inactive” each time. The Potency result with CP185 and in the assay with CP191 was “inactive” throughout.

For `Nc1ccc(/C=C/c2ccc(N)cc2S(=O)(=O)O)c(S(=O)(=O)O)c1`, the activity, negative = inhibition was -8.57% in assay [1] (setting [2]) and 7.68% in assay [1] (setting [3]). The Potency entry in the assay on 3D7, in the assay with 7G8, with AA1029, in the assay with AS120, in the assay on ATS189 and with ATS95 was “inactive” throughout. In addition, the Potency entry with C2A, with CP185 and in the assay on CP191 was “inactive” throughout.

With `Cc1cccn2c(=O)c(-c3nnn[nH]3)cnc12`, the activity, negative = inhibition in assay [1] (setting [2]) is 7.08%; in assay [1] (setting [3]), 2.69%. Also, the Potency result with 3D7, in the assay on 7G8, with AA1029, in the assay on AS120, in the assay with ATS189 and with ATS95 was “inactive” each time. Also, the Potency entry in the assay with C2A, in the assay with CP185 and with CP191 was “inactive” in each case.

As to `CC1=C(C(=O)OC(C)C)C(c2cccc([N+](=O)[O-])c2)C(C(=O)OC2CN(C(c3ccccc3)c3ccccc3)C2)=C(N)N1` (stereo unspecified), the Potency in assay [1] (parasite line A) was 3.55 µM (active); in [1] (parasite line B), 7.08 µM (active); in the assay on 3D7, 7.08 µM (active); in the assay with 7G8, 3.16 µM (active); in the assay with AA1029, 7.08 µM (active); in the assay with AS120, 4.47 µM (active). Further, the Potency is 7.08 µM (active) with ATS189, 11.2 µM (active) in the assay with ATS95, 10 µM (active) with CP185 and 7.08 µM (active) in the assay on CP191.

Take `CCOC(=O)OC(C)OC1=C(C(=O)Nc2ccccn2)N(C)S(=O)(=O)c2ccccc21` (stereo unspecified): the activity, negative = inhibition is 3.03% in assay [1] (setting [2]) and 19.4% in [1] (setting [3]). In addition, the Potency result with 3D7, with 7G8, with AA1029, in the assay on AS120, in the assay with ATS189 and in the assay with ATS95 was “inactive” throughout. For the same compound, the Potency entry with C2A, in the assay on CP185 and in the assay on CP191 was “inactive” throughout.

In the case of `COCc1c(C(C)C)nc(C(C)C)c(/C=C/[C@@H](O)C[C@@H](O)CC(=O)O)c1-c1ccc(F)cc1`, the activity, negative = inhibition in assay [1] (setting [2]) was -9.49%; in assay [1] (setting [3]), -12.9%. For the same compound, the Potency entry in the assay with 3D7, in the assay on AA1029, in the assay with AS120, with ATS189, with ATS95 and in the assay with C2A was “inactive” in each case. Besides, the Potency entry in the assay with CP185 and with CP191 was “inactive” in each case.

In the case of `C#C[C@]1(O)CC[C@H]2[C@@H]3CCc4cc(OC5CCCC5)ccc4[C@H]3CC[C@@]21C`, the activity, negative = inhibition in [1] (setting [2]) is -10.1%; in [1] (setting [3]), -11.7%. The Potency entry with 3D7, with AA1029, in the assay on ATS189, in the assay on C2A and with CP185 was “inactive” each time.

Consider `CCN(CC)CCOC(=O)C(c1ccccc1)C1CCCCC1` (stereo unspecified), for which the activity, negative = inhibition in assay [1] (setting [2]) is 0.689%; in [1] (setting [3]), -1.84%. For the same compound, the Potency entry in the assay with 3D7, in the assay with AS120, in the assay with ATS189, in the assay on C2A, in the assay with CP185 and in the assay on CP191 was “inactive” in each case.

In the case of `C[C@H]1[C@H](NC(=O)/C(=N/OC(C)(C)C(=O)O)c2csc(N)n2)C(=O)N1S(=O)(=O)O` (stereo in doubt), the activity, negative = inhibition was 1.65% in assay [1] (at 12.8 µM (top of the series), parasite line A) and 14.2% in assay [1] (at 12.8 µM (top of the series), parasite line B). Besides, the Potency result with 3D7, in the assay on AA1029, in the assay with AS120, with ATS189, with ATS95 and in the assay on C2A was “inactive” throughout. Further, the Potency result in the assay on CP185 and with CP191 was “inactive” in each case.

For the origin of these results see PubChem BioAssay (NCATS).
